From PubChem BioAssay (Tox21)
Results filed as inconclusive are left out. Calls of active or inactive are those of the source. Unless noted, calls come from the whole dose curve; as a rule, active = well fitted curve in the direction sought with a large enough effect in the repeat runs; inconclusive = weak or mixed curves; inactive = no such curve, though single readings can be large; an effect the other way counts as inactive or inconclusive.

Assays:
[1] = qHTS assay to identify small molecule antagonists of the thyroid receptor (TR) signaling pathway (AID 743065); note: series mostly up to about 70 µM; nearly all actives have a fitted effect of over 55% in size
How it was run: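 Antagonism measured as loss of luciferase signal in GH3 cells stably carrying a TRE-luciferase reporter, co-treated with compound and T3 (1 nM final) for 23.5 h at 37 C. Viability was read in the same well by CellTiter-Fluor.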

[2] = test system: thyroid hormone receptor (rat, GH3 cells); assay: qHTS assay to identify small molecule agonists of the thyroid receptor (TR) signaling pathway (AID 743066; calls by dose curve)
[3] = molecular target: Estrogen receptor (Homo sapiens) (UniProt P03372); assay: qHTS assay to identify small molecule antagonists of the estrogen receptor alpha (ER-alpha) signaling pathway (AID 743069; active = well fitted curve in the direction sought with a large enough effect in the signal ratio in the repeat runs, not every such curve was filed as active; the % refers to the signal ratio)
How it was run: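 Compound effects are measured against 17beta-estradiol stimulation in HEK293 cells with a UAS-controlled beta-lactamase reporter for ER-alpha. Exposure lasts 18 hr at 37C; LiveBLAzer B/G FRET substrate follows for 2 hr at room temperature.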

[4] = qHTS assay to identify small molecule antagonists of the estrogen receptor alpha (ER-alpha) signaling pathway - cell viability counter screen (AID 743074; calls by dose curve;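 note: HEK293 cells carrying ER-alpha-UAS-bla reporter stimulated with 17beta-estradiol; nearly all actives have a fitted effect of over 45% in size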)
[5] = molecular target: Estrogen receptor (Homo sapiens) (UniProt P03372); assay: qHTS assay to identify small molecule agonists of the estrogen receptor alpha (ER-alpha) signaling pathway (AID 743075; calls by dose curve)
[6] = molecular target: Estrogen receptor (Homo sapiens) (UniProt P03372); assay: qHTS assay to identify small molecule agonists of the estrogen receptor alpha (ER-alpha) signaling pathway using the BG1 cell line (AID 743079); note: nearly all actives have a fitted effect of over 20% in size; note: potency is the fitted concentration of half-maximal effect
[7] = qHTS assay to identify small molecule antagonists of the estrogen receptor alpha (ER-alpha) signaling pathway using the BG1 cell line (AID 743080; calls by dose curve;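 note: BG1 cells stimulated with 17beta-estradiol alongside compound; series mostly up to about 70 µM; nearly all actives have a fitted effect of over 25% in size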)
How it was run: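 BG1Luc4E2, endogenous ER-alpha, 4xERE-luc; 5 d charcoal-stripped FBS, phenol red free; 24 h plating; cpd + 17beta-estradiol 21.5 h, 37 C/5% CO2; CellTiter-Fluor viability 30 min, then ONE-Glo luciferase 30 min RT.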

[8] = qHTS assay to identify small molecule antagonists of the estrogen receptor alpha (ER-alpha) signaling pathway using the BG1 cell line - cell viability counter screen (AID 743081);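 note: compound given together with 17beta-estradiol as the ER stimulus; series mostly up to about 70 µM; nearly all actives have a fitted effect of over 45% in size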
Aromatase (Homo sapiens) = Aromatase (Homo sapiens) (UniProt P11511); assay: qHTS assay to identify aromatase inhibitors (AID 743083); note: series mostly up to about 70 µM; nearly all actives have a fitted effect of over 55% in size
[9] = qHTS assay to identify aromatase inhibitors - cell viability counter screen (AID 743084);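 note: cells stimulated with testosterone during compound exposure; nearly all actives have a fitted effect of over 55% in size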
[10] = molecular target: Aryl hydrocarbon receptor (Homo sapiens) (UniProt P35869); assay: qHTS assay to identify small molecule that activate the aryl hydrocarbon receptor (AhR) signaling pathway (AID 743085);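 note: HG2L7.5c1 human HepG2 liver cells with stably integrated DRE-driven firefly reporter; series mostly up to about 70 µM; nearly all actives have a fitted effect of over 15% in size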
How it was run: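 HepG2 cells (HG2L7.5c1) stably carrying a firefly luciferase reporter driven by 20 dioxin responsive elements were exposed to compound for 24 h at 37C after a 5 h settling period; luminescence rise (ONE-Glo) indicated activation.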

[11] = qHTS assay to identify small molecule that activate the aryl hydrocarbon receptor (AhR) signaling pathway - cell viability counter screen (AID 743086);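 note: HepG2 liver cells carrying the AhR DRE luciferase reporter; series mostly up to about 70 µM; nearly all actives have a fitted effect of over 45% in size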
How it was run: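 Cytotoxicity counter screen: CellTiter-Fluor signal (30 min, 37 C) in 4000 HepG2 cells/well carrying the DRE-luciferase reporter, following 24 h compound exposure at 37 C.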

[12] = molecular target: Peroxisome proliferator-activated receptor gamma (Homo sapiens) (UniProt P37231); assay: qHTS assay to identify small molecule agonists of the peroxisome proliferator-activated receptor gamma (PPARg) signaling pathway (AID 743094; active = well fitted activation curve with a large enough effect in the signal ratio in the repeat runs, not every such curve was filed as active; the % refers to the signal ratio)
How it was run: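 Stably transfected HEK293H cells (GeneBLAzer PPARg UAS-bla) were incubated with test substances for 17 h at 37C after a 5 h pre-incubation; beta-lactamase activity was then detected by FRET substrate fluorescence.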

[13] = molecular target: Peroxisome proliferator-activated receptor gamma (Homo sapiens) (UniProt P37231); assay: qHTS assay to identify small molecule antagonists of the peroxisome proliferator-activated receptor gamma (PPARg) signaling pathway (AID 743191; calls by dose curve; note: series mostly up to about 63 µM; nearly all actives have a fitted effect of over 30% in size)
How it was run: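 Beta-lactamase reporter under UAS control in HEK293H PPARg-bla cells; compound treatment 17 h at 37C. Read-out: fluorescence intensity after 1 h room-temperature incubation with LiveBLAzer B/G FRET substrate.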

[14] = qHTS assay to identify small molecule antagonists of the peroxisome proliferator-activated receptor gamma (PPARg) signaling pathway - cell viability counter screen (AID 743194); note: nearly all actives have a fitted effect of over 55% in size
How it was run: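 Viability was measured as CellTiter-Glo luminescence in GeneBLAzer PPARg UAS-bla HEK293H cells. These cells had been exposed 17 h at 37 C to compounds together with rosiglitazone at 50 nM final, with the beta-lactamase readout taken in the same wells.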

[15] = qHTS assay for small molecule agonists of the antioxidant response element (ARE) signaling pathway (AID 743202; active = well fitted activation curve with a large enough effect in the signal ratio in the repeat runs, not every such curve was filed as active; the % refers to the signal ratio)
How it was run: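 An ARE-responsive beta-lactamase gene stably integrated in HepG2 cells serves as reporter. After 5 h plating and 16 h compound incubation at 37 C, fluorescence of the B/G FRET substrate was measured.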

[16] = qHTS assay for small molecule agonists of the antioxidant response element (ARE) signaling pathway - cell viability counter screen (AID 743203; calls by dose curve; note: nearly all actives have a fitted effect of over 55% in size)
How it was run: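 Cells (ARE-bla HepG2, 2,000/well) receive DMSO-dissolved compounds after a 5 hrs rest. Plates incubate 16 hrs at 37C/5% CO2. CellTiter-Glo luminescence is then recorded after 30 min at room temperature.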

[17] = qHTS assay for small molecule activators of the heat shock response signaling pathway - cell viability counter screen (AID 743209); note: nearly all actives have a fitted effect of over 50% in size
How it was run: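 Quantitative HTS format, Tox21 10K library. HeLa cells carrying an HSE-driven beta-lactamase reporter were treated 5 h at 37 C, then assessed for viability by CellTiter-Glo luminescence.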

[18] = qHTS assay for small molecule activators of the heat shock response signaling pathway (AID 743210; active = well fitted activation curve with a large enough effect in the signal ratio in the repeat runs, with a control signal flat, not every such curve was filed as active; the % refers to the signal ratio;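 note: HeLa cells with beta-lactamase reporter driven by heat shock elements; series mostly up to about 63 µM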)
How it was run: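 In HSE-bla HeLa cells, 5 h compound incubation (37 C) precedes addition of LiveBLAzer B/G substrate; after 2.5 h at room temperature, fluorescence intensity indicates reporter induction.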

[19] = qHTS assay to identify small molecule agonists of the peroxisome proliferator-activated receptor delta (PPARd) signaling pathway - cell viability counter screen (AID 743211); note: nearly all actives have a fitted effect of over 55% in size
How it was run: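 PPARd-bla HEK293H cells (UAS-beta-lactamase reporter) were treated with compounds for 17 h at 37 C. Viability was then read in the same wells by CellTiter-Glo luminescence after 30 min at room temperature.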

Measured: Potency

Aryl hydrocarbon receptor (Homo sapiens), sequence (P35869 whole entry, looked up): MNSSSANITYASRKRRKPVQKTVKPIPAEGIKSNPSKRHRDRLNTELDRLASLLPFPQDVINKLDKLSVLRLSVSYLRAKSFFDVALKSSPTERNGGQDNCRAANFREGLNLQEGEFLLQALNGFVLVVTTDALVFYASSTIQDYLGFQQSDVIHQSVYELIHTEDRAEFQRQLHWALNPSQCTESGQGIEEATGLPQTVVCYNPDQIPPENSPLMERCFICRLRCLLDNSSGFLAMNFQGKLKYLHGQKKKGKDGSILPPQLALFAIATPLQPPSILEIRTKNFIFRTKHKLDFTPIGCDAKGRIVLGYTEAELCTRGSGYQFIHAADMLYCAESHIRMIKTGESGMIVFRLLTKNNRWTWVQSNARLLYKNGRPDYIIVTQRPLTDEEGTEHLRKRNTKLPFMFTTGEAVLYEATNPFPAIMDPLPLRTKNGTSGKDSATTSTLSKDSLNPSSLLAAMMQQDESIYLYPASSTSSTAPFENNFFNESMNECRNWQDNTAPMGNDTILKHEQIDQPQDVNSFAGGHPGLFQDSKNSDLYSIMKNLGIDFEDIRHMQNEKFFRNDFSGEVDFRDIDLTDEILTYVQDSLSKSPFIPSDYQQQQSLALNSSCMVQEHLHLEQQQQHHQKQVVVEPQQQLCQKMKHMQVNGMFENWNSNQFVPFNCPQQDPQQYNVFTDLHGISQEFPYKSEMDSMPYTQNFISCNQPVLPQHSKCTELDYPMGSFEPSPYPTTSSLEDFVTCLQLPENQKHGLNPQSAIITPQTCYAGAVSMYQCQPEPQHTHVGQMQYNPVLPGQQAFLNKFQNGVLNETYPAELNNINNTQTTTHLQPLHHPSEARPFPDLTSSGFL
Aromatase (Homo sapiens), sequence (P11511 whole entry, looked up): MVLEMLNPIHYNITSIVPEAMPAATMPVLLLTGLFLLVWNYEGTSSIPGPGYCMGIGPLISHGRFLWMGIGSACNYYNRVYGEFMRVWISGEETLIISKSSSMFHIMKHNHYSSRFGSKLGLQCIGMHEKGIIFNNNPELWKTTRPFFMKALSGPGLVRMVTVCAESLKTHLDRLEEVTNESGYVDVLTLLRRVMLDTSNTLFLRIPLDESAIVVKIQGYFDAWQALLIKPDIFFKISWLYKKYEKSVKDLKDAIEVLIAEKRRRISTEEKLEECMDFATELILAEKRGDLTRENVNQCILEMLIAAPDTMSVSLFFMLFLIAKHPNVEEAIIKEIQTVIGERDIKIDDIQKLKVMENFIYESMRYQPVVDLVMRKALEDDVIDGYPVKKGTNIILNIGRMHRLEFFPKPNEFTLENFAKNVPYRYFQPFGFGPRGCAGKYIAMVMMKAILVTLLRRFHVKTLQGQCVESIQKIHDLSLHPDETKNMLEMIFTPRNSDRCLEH
Estrogen receptor (Homo sapiens), sequence (P03372 whole entry, looked up): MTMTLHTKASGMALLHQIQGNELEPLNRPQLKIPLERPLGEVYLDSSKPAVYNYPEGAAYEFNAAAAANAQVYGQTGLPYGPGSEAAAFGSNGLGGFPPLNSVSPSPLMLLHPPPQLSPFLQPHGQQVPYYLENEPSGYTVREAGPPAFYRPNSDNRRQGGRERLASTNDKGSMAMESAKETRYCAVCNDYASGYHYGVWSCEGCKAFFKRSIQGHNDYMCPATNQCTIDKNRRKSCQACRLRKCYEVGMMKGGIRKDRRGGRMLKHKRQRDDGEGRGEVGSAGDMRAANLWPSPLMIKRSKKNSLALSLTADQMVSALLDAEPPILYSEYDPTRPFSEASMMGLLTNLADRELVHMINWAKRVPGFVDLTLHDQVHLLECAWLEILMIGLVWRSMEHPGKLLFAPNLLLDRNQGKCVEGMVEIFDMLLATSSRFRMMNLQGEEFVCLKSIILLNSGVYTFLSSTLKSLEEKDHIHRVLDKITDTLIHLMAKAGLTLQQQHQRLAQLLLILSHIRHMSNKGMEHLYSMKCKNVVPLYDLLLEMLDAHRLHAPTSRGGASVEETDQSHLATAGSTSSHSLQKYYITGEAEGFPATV
Peroxisome proliferator-activated receptor gamma (Homo sapiens), sequence (P37231 whole entry, looked up): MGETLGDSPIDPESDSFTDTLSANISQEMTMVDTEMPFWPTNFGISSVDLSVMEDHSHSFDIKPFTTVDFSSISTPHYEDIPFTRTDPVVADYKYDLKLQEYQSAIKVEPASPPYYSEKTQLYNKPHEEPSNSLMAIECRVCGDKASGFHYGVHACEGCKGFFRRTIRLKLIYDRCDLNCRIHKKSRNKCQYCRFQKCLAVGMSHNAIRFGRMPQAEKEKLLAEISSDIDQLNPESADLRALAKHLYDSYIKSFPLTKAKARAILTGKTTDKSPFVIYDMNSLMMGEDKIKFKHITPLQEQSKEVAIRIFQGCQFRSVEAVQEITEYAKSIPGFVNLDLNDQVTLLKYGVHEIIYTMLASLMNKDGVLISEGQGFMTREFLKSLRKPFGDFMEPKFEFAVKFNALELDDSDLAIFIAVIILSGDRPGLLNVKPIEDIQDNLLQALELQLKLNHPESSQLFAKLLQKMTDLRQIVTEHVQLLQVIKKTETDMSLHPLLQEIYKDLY

CN(C)CCCO[C@@H]1[C@H]2OC(C)(C)O[C@H]2O[C@@H]1C(O)CO (stereo partly specified)
inactive: all assays above

CCC(C)C(C)=O (stereo unspecified)
active: [6] 67 µM
not listed: [14]
inactive: all other assays above

CC(C)c1ccc(C=O)cc1
not listed: [14]
inactive: all other assays above

Cc1ncc([N+](=O)[O-])n1CC(C)O (stereo unspecified)
not listed: [18]
inactive: all other assays above

CCC(C)C(=O)OCCc1ccccc1 (stereo unspecified)
not listed: [16] | [18]
inactive: all other assays above

Cc1c(Cl)cccc1Cl
not listed: [14]
inactive: all other assays above

COC(=O)CCCCC(=O)O
not listed: [16]
inactive: all other assays above

c1ccc2cnccc2c1
not listed: [15] | [18]
inactive: all other assays above

CC1(C)Cc2cccc(N)c2O1
inactive: all assays above

CC(=O)CCc1ccc(OC(C)=O)cc1
not listed: [16] | [18]
inactive: all other assays above

C=C(C)c1cccc(C(C)(C)N=C=O)c1
inactive: all assays above

Cc1ccc(N)cc1S(=O)(=O)O
not listed: [18]
inactive: all other assays above

O=C(O)CNC(=O)CNC(=O)CNC(=O)CSC(=O)c1ccccc1
not listed: [16]
inactive: all other assays above

C[Si]1(C)O[Si](C)(C)O[Si](C)(C)O[Si](C)(C)O[Si](C)(C)O1
not listed: [13]
inactive: all other assays above
